These results are taken from PubChem BioAssay AID720712 (NMMLSC, 2013).

The assay addresses Cell division control protein 42 homolog (Homo sapiens) (UniProt P60953). The assay can be described thus: blockade of fluorescent GTP loading onto wildtype Cdc42 – biochemical, compound preincubation comparison, flow cytometry beads, Bodipy-FL-GTP, mechanism study for Ras-family GTPase inhibitor project, late-stage follow-up (AID 720712). To be noted: GST-Cdc42 beads, Bodipy-FL-GTP binding, EDTA, protocol B; series mostly up to 100 µM. Background: In flow cytometry, cells or beads pass a laser one at a time.

Molecules are shown by their SMILES. Calls of active or inactive are those of the source.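 Rule for the calls: active = EC50 at most 10 µM with response changing by at least 30 points across doses, from an acceptable curve fit; inactive = the rest.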

Chain of Cell division control protein 42 homolog (Homo sapiens) (P60953 whole entry, looked up): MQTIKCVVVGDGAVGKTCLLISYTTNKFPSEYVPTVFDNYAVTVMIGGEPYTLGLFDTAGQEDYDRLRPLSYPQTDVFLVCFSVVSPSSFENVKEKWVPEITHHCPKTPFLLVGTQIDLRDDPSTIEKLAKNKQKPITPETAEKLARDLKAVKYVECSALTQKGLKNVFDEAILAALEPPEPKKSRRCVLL

Take `CC1(C)Cc2c(sc(NC(=S)NC(=O)c3cccc(N=[N+]=[N-])c3)c2C(=O)O)CO1`: the result was inactive.

With `CC1(C)Cc2c(sc(NC(=S)NC(=O)c3ccc(N=[N+]=[N-])cc3)c2C(=O)O)CO1`, the call was inactive.
